# Measurements published in PubChem BioAssay (Tox21).
# Records with an inconclusive call do not appear. Unmarked numbers belong to inactive results. The call rests on the fitted dose curve.
# Assay: qHTS assay to identify small molecule agonists or antagonists of the thyroid stimulating hormone receptor (TSHR) signaling pathway - wild type cell line counter screen (AID 1259384)
# Conditions: HEK293 wild type, cAMP HTRF counter-screen, stronger effect = higher value; series mostly up to 92.4 µM; cAMP activity change: at the top concentration
# How it was run: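 Counter screen in untransfected Hek293: compounds (15-point titration, triplicate) plus phosphodiesterase inhibitor Ro20-1724 added after 18 h plating; 30 min RT. Intracellular cAMP via competitive d2/cryptate immunoassay, 1 h incubation.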
# On the % scale 0 is the no-effect control and ±100 the full control effect.
row,Compound,cAMP activity change
1,C=C(C)C(=O)NCCC[N+](C)(C)C,0.336%
2,NCCN1CCNC1=O,3.27%
3,CCCC(=O)O[C@]1(C(=O)CCl)[C@@H](C)C[C@H]2[C@@H]3CCC4=CC(=O)C=C[C@]4(C)[C@@]3(F)C(=O)C[C@@]21C,1.35% [at 42.5 µM]
4,CCC(C)OC(=O)N1CCCCC1CCO (configuration not stated),2.44%
5,CCCCCCC(=O)OCC,-3.19%
6,O=C(O)c1ccc[n+]([O-])c1,-3.4% [at 42.5 µM]
7,CC(C)COC(=O)c1ccccc1O,3.08%
8,COc1ccc2cc(C=O)ccc2c1,0.157% [at 42.5 µM]
9,COc1cccc(Br)c1,-3.82%
10,CC1=CCC2C(C1)C2(C)C (configuration not stated),4.31%
11,CC(C)CCCC(C)NCCC(C)C (configuration not stated),-6.21% [at 42.5 µM]
12,CC(=O)CCc1ccc(O)cc1,-2.1%
13,CC1=CC(C)C(C=O)C(C)C1 (configuration not stated),1.82%
14,CNc1ncnc2nc[nH]c12,3.28%
15,Cn1ccc2cc3c(cc21)CCN3C(=O)Nc1cccnc1,-0.339% [at 18.9 µM]
16,c1ccc2cnncc2c1,3.4%
17,NC(=O)c1c(Cl)cccc1Cl,8.15%
18,COc1cc(CCC(C)=O)ccc1O,1.85%
19,C=C(C)C1CC=C(C)C(O)C1 (configuration not stated),2.88%
20,CCCCCOC(=O)Nc1nc(=O)n([C@@H]2O[C@H](C)[C@@H](O)[C@H]2O)cc1F,2.53% [at 42.5 µM]
21,O=C(O)c1ccccc1-c1ccc(C(F)(F)F)cc1,3.32% [at 42.5 µM]
22,CCCCNc1ccccc1,4.34%
23,OCC(CO)(CO)COCC(CO)(CO)CO,-0.417%
24,O=C(O)c1ccccc1S,-1.58% [at 42.5 µM]
25,CC(=O)NC(Cc1ccccc1)C(=O)O (configuration not stated),6.99% [at 42.5 µM]
26,COc1ccc(N=[N+]([O-])c2ccc(OC)cc2)cc1,0.0924%
27,CCCCCCCCN(C)CCCCCCCC,-2.42%
